From the supplement of paper PMC7411640
Where a name gives a salt, the structure may show the parent alone.

Test system: MDA-MB-468
Experiment: phospho-S6 immunofluorescence (DAPI-normalised), per-plate z-score; higher = higher phospho-S6 signal (less pathway suppression)
Conditions: 24 h
Protocol: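 GPCR-targeted compound library (MedChemExpress HY-L006) tested on MDA-MB-468 PTEN-null TNBC cells in 384-well plates at 0.1, 1 or 10 uM, combined with vehicle, GDC0941 450 nM or lapatinib 1 uM, for 24 h. Phospho-S6 (S240/244) immunofluorescence normalised to DAPI and expressed as a per-plate z-score; values are the mean of biological triplicates.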

SMILES	phospho-S6 immunofluorescence (z-score) (co-treatment: GDC0941 450 nM)	phospho-S6 immunofluorescence (z-score) (co-treatment: lapatinib 1 uM)	phospho-S6 immunofluorescence (z-score) (co-treatment: vehicle)
COC1CCC(C(=O)c2ccc3nc4c(cc3c2)CCCO4)CC1 (stereo not drawn) (compound 10 µM)	-0.83	0.85	0.02
CC(CCc1ccccc1)NCC(O)c1ccc(O)c(C(N)=O)c1 (stereo not drawn) [Labetalol (hydrochloride)] (compound 10 µM)	0.84	-0.16	0.83
Brc1c(NC2=NCCN2)ccc2nccnc12 [UK 14,304 (tartrate)] (compound 10 µM)	0.91	1.2	0.14
CN1CCN2c3ccccc3Cc3ccccc3C2C1 (stereo not drawn) [Mianserin (hydrochloride)] (compound 10 µM)	1	-0.76	1.67
CC(C)(C)NCC(O)c1cc(O)cc(O)c1 (stereo not drawn) [Terbutaline (sulfate)] (compound 10 µM)	0.52	1.51	1.44
CCOc1ccccc1OCCN[C@H](C)Cc1ccc(OC)c(S(N)(=O)=O)c1 [Tamsulosin] (compound 10 µM)	-1.32	0.1	-0.53
NCCc1c[nH]cn1 [Histamine] (compound 10 µM)	0	1.34	0.58
CN1CCC(=C2c3ccccc3C=Cc3ccccc32)CC1 [Cyproheptadine (hydrochloride sesquihydrate)] (compound 10 µM)	0.49	-0.96	-0.87
CN(C)CCCN1c2ccccc2Sc2ccc(Cl)cc21 [Chlorpromazine (hydrochloride)] (compound 10 µM)	0.58	-1.09	3.4
CC(C)Oc1ccc(-c2nc(-c3cccc4c3CC[C@@H]4NCCO)no2)cc1C#N [Ozanimod] (compound 10 µM)	0.72	-0.62	-0.3
N[C@@H](Cc1ccc(O)c(O)c1)C(=O)O (compound 10 µM)	-0.94	-0.12	-0.55
CC(C)NCC(O)COc1ccc(CCOCC2CC2)cc1 (stereo not drawn) [Betaxolol] (compound 10 µM)	0.15	0.69	-0.54
OCc1ccc(-c2nn(Cc3ccccc3)c3ccccc23)o1 [Lificiguat] (compound 10 µM)	3.23	2.82	0.54
CCn1c(=O)c2c(nc(/C=C/c3ccc(OC)c(OC)c3)n2C)n(CC)c1=O [Istradefylline] (compound 10 µM)	0.2	0.09	-0.74
C[C@@H](NCCCc1cccc(C(F)(F)F)c1)c1cccc2ccccc12 [Cinacalcet] (compound 10 µM)	-5.01	-7.68	-6.21
CC(C)c1cc(-c2ccc(F)c3ccccc23)nc(N)n1 (compound 10 µM)	-1.03	1.27	1.08
Cn1c(=O)c2c(ncn2CC(=O)O)n(C)c1=O [Acefylline] (compound 10 µM)	0.4	0.37	-0.98
COc1ccc(C2CC(c3ccccc3)=NN2c2ccc(S(N)(=O)=O)cc2)cc1 (stereo not drawn) (compound 10 µM)	-3.22	-0.2	-6.71
CC(C)COc1ccc(CNC(=O)N(Cc2ccc(F)cc2)C2CCN(C)CC2)cc1 [Pimavanserin tartrate] (compound 10 µM)	-3.99	-6.18	-5.03
COc1cccc(CCc2ccccc2OCC(CN(C)C)OC(=O)CCC(=O)O)c1 (stereo not drawn) [Sarpogrelate (hydrochloride)] (compound 10 µM)	0.63	-0.51	-0.15
Cc1ccc(NC(=S)NNc2c([N+](=O)[O-])cc(C(F)(F)F)cc2[N+](=O)[O-])cc1Cl (compound 10 µM)	0.79	-0.44	-0.73
Cc1c(CC(=O)O)c2cccnc2n1Cc1ccc(S(C)(=O)=O)cc1C(F)(F)F [Fevipiprant] (compound 10 µM)	-2.62	-1.74	-0.9
O=c1[nH]c2ccccc2n1CCN1CCN(c2cccc(C(F)(F)F)c2)CC1 [Flibanserin] (compound 10 µM)	-0.19	-0.04	0.48
N=C(N)NC(=O)Cc1c(Cl)cccc1Cl [Guanfacine (hydrochloride)] (compound 10 µM)	0.64	0.23	0.38
C[C@H]1C[C@H]2[C@@H]3CCC4=CC(=O)C=C[C@]4(C)[C@H]3C(=O)C[C@]2(C)[C@@]1(O)C(=O)CO [Meprednisone] (compound 10 µM)	0.11	-0.5	-0.52
c1ccc(CC2=NCCN2)cc1 [Tolazoline (hydrochloride)] (compound 10 µM)	1.08	0.41	0.92
